The results in this text go back to PubChem BioAssay AID2284377 (EPA ToxCast).

Results filed as inconclusive are left out. Activity calls are given as the source filed them. The calls were made as follows: active = hit-call score of the fitted dose curve at least 0.9, where 1 is the maximum; inconclusive = response in the unintended direction; inactive = score below 0.9.

The target in this test is Estrogen receptor (Homo sapiens) (UniProt P03372). In words: ERF_TW_NR_COA_hESR1: Eurofins (ERF) Nuclear Receptor (NR) Functional Coactivator Assay for human Estrogen Receptor alpha (ERa) Agonism. The protocol:
ERF_TW_NR_COA_hESR1 is a biochemical, single-readout assay that uses extracted gene-proteins in a cell-free assay. Measurements were taken 0.16 hours after chemical dosing in a 96-well plate. See ERalpha Human Estrogen NHR Functional Agonist Coactivator Assay, Panlabs.ERF_TW_NR_COA_hESR1 is an assay component calculated from the ERF_TW_NR_COA_hESR1 assay. It is designed to measure FRET using a type of binding reporter as detected by fluorescence intensity of estriol with fluorimetry technology.Data from the assay component ERF_TW_NR_COA_hESR1 was analyzed at the assay endpoint, ERF_TW_NR_COA_hESR1, in the positive analysis fitting direction relative to DMSO as the negative control and baseline of activity. Using a type of binding reporter, gain-of-signal activity can be used to understand changes in binding as they relate to gene ESR1. To generalize the intended target to other relatable targets, this assay endpoint is annotated to the nuclear receptor intended target family, where the subfamily is steroid.
Test compound and/or vehicle is incubated with the 7 nM estrogen receptor alpha (ERalpha)-LBD and coactivator peptide for 10 minutes at RT. Determination of the amount of complex formed is read spectrofluorimetrically at 520 nm/490 nm. Test compound-induced increase fluorescence by 50 percent or more (>/=50%) relative to the 1 uM Estriol response indicates possible ERalpha receptor agonist activity.

Chain of Estrogen receptor (Homo sapiens) (P03372 whole entry, looked up): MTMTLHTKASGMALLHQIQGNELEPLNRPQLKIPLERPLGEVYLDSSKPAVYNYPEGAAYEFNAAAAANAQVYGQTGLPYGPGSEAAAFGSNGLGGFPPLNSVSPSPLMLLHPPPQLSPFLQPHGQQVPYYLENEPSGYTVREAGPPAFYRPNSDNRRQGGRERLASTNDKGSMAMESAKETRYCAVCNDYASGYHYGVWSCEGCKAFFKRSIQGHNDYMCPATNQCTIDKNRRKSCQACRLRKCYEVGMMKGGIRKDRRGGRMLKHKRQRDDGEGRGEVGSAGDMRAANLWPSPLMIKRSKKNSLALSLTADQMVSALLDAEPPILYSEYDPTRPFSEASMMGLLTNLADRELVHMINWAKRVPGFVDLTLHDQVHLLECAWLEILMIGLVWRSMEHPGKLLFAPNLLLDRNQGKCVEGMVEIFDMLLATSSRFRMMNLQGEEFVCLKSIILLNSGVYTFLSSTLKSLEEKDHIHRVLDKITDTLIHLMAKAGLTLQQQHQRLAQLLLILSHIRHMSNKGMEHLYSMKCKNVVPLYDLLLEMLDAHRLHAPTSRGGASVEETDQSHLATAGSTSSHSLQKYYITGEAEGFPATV

Turning to `NS(=O)(=O)C(F)(F)C(F)(F)C(F)(F)C(F)(F)C(F)(F)C(F)(F)C(F)(F)C(F)(F)F`, the compound was called inactive.

With `OCC(F)(F)OC(F)(F)C(F)(F)OC(F)(F)C(F)(F)OC(F)(F)F`, the compound was called inactive.

Turning to `OCC(F)(F)OC(F)(F)C(F)(F)OC(F)(F)C(F)(F)OC(F)(F)CO`, the AC50 was 3.43 µM (active).

For orientation: AC50 means the midpoint of the concentration-response curve, whichever way the signal moves.
